Rows were chosen to be rich in hits. Some 2.5% of all compounds tested hit in one or more screens of this group.
V-ATPase pH: alters yeast V-ATPase proton transport | 350,000 compounds, 0.37% hits | AID 504577 | response, % at 10 µM | S. cerevisiae, pHLuorin cytosolic pH fluorescence; in the data active = response mostly above about 7.3%, no sharp cut-off; inactive = mostly below about 5.4%; also: actives read high
Efflux pump mplx: inhibitors of Candida antifungal efflux pumps expressed in yeast. S. cerevisiae Candida pump triplex, Nile Red efflux. 330,000 compounds, 0.44% hits. AID 485275. inhibition, % at 10 µM;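 active = plate passing quality check with inhibition over a set limit, or well fluorescence over plate mean plus 4 SD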;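 also: Nile Red retained in pooled yeast measured as flow cytometry median fluorescence; higher means more Nile Red kept so more efflux inhibition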
SUMO Mot1 rescue: inhibitors of SUMOylation pathway: yeast Mot1-301 growth rescue | 320,000 compounds, 1% hits | AID 2716 | S. cerevisiae Mot1-301 growth rescue, ATP luminescence, 38.5C; percent above DMSO median, 100 means doubled | growth rescue, % at 18.8 µM;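 active = every valid replicate shows activation above 250% relative to neutral control wells; inactive = the rest, any valid replicate at or below 250%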
AI-2 QS modul: Vibrio harveyi AI-2 quorum sensing modulation. Vibrio harveyi JMH597 AI-2 luminescence/OD600 ratio, 9 h; hits give low values; strain lacks LuxN and CqsS sensors; 0 = neutral-control median. activity change, % at 7.5 µM. 300,000 compounds, 0.4% hits; in the data active = activity change below about -75%, passing the limit was not always enough;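 also: luminescence divided by OD600 gain over 9 h not by final OD600 alone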
ATG4B inhibitor: ATG4B (human) cysteine protease inhibition; ATG4B cleavage of LC3-PLA2, NBD-HPC fluorescence, 1 h; inhibition, % at 8.33 µM; 340,000 compounds, 0.51% hits; AID 504462; in the data active = inhibition above about 40%
Target sequence (Q9Y4P1 whole entry, looked up): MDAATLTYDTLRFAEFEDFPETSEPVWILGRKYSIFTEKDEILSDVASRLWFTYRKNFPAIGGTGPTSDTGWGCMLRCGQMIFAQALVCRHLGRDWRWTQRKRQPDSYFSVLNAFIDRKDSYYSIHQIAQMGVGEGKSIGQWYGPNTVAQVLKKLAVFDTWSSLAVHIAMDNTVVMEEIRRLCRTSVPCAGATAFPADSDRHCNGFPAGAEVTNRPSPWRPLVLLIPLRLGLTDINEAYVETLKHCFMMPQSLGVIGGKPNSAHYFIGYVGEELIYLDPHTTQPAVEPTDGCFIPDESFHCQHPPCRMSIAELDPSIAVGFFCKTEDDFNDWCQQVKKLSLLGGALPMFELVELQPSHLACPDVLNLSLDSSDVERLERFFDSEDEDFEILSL
Yeast Mot1 SUMO: SUMO pathway inhibitors in yeast Mot1-301 growth; shares compounds with SUMO Mot1 rescue; 2,300 tested, under 10 active; growth activity, percent, % at 42 µM; S. cerevisiae Mot1-301 galactose growth, ATP luminescence, 24 h; -100 = growth of slx-deleted rescue strain;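 active = Signal drops as the depositor expects, and the fitted half-maximal dose is no more than ten times the top valid tested dose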;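 also: more negative values mean stronger growth rescue toward the control strain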
Hits are given with their value; n = inactive; x = no result given; + = active, no number.

SMILES	V-ATPase pH	Efflux pump mplx	SUMO Mot1 rescue	AI-2 QS modul	ATG4B inhibitor	Yeast Mot1 SUMO
COc1ccc(OC)c(NC(=O)CSc2ncccc2C(=O)O)c1	n	n	n	n	n	x
C=CCNC(=O)/C(C#N)=C/c1c(N(Cc2ccccc2)Cc2ccccc2)nc2ccccn2c1=O	n	n	n	n	n	x
CCC(NC(=O)c1ccncc1)c1ccccc1 (stereo not given)	n	n	n	n	n	x
COc1cc2cc(C)c3nnc(SCC(=O)Nc4cc(C)on4)n3c2cc1OC	n	n	421	n	n	n
O=C(COc1ccc(Cl)cc1)NNC(=S)NCc1ccccc1	n	n	n	n	n	x
Cc1ccc(CSCc2ccc(C(=O)NCC3CCCO3)o2)cc1 (stereo not given)	n	n	n	n	n	x
C/C(=N\NC(=O)c1ccc(Cl)cc1)c1cccnc1	n	n	713.6	n	n	n
CCC(C)(C)NC(=O)C(c1ccc(C)cc1)N(CC1CCCO1)C(=O)CNC(=O)c1cccs1 (stereo not given)	n	n	688	n	n	n
COc1ccc(-c2cc(CC3(C(=O)O)CCN(C(=O)OC(C)(C)C)CC3)on2)c(OC)c1	n	n	381	n	n	n
COc1ccc(S(=O)(=O)NCC(=O)N(CC(=O)NCc2ccco2)Cc2ccccc2)cc1	n	n	642	n	n	n
CCCCCCc1cc2cc(S(=O)(=O)c3ccc(F)c(Cl)c3)c(=O)oc2cc1O	n	n	x	n	n	x
CCc1ccc(C(=O)CN2C(=O)NC(C)(CCc3ccccc3)C2=O)cc1 (stereo not given)	n	n	n	n	n	x
O=C(NNC(=O)c1ccccc1O)c1ccco1	n	n	+	n	n	n
COc1ccc(C2CC(c3cccs3)=NN2C(=O)c2ccccc2)cc1OC (stereo not given)	n	n	424	n	n	n
CCOc1ccc(CNC(=O)CCS(=O)(=O)Cc2ccccc2C)cc1OC	n	n	n	n	n	x
CCCN(Cc1nnc(-c2cccs2)o1)C(=O)c1cccc(S(=O)(=O)N2CCOCC2)c1	x	n	n	x	n	x
Nc1cc[n+](CC(=O)Nc2ccccc2)cc1	n	n	799	n	n	n
Cc1ccc(CS(=O)Cc2ccc(C(=O)NCc3cccs3)o2)cc1 (stereo not given)	n	n	n	n	n	x
Cc1c(NC(=O)c2cc(-c3ccccc3O)on2)c(=O)n(-c2ccccc2)n1C	n	n	441	n	n	n
CCC(c1nc2ccccc2c(=O)n1-c1nc2ccccc2s1)N1C(=O)c2ccccc2C1=O (stereo not given)	n	n	359	n	n	n
COc1ccc(C(=O)COc2ccc3ccc(=O)oc3c2)cc1	n	n	426	n	n	n
CNS(=O)(=O)c1cccc(C(=O)NCC(C)(C)N2CCCCC2)c1	n	n	n	n	n	x
O=C1c2cc(O)c(O)cc2OC(c2ccc(O)c(O)c2)C1O (stereo not given)	n	x	x	x	n	x
Cc1ccc(NCCCCO)cc1C	n	n	n	n	n	x
COc1ccc2c(C(=O)CN3CC(C)OC(C)C3)c[nH]c2c1 (stereo not given)	n	n	390	n	n	n
SMILES	V-ATPase pH	Efflux pump mplx	SUMO Mot1 rescue	AI-2 QS modul	ATG4B inhibitor	Yeast Mot1 SUMO
CCCCNC(=S)Nc1cc([N+](=O)[O-])ccc1C	n	n	n	n	n	x
C/C=C\C=C/C(=O)Nc1cccc(C2=NOC3(C2)C[C@@H](C(N)=O)N(C(=O)c2ccccc2)C3)c1 (stereo not given in full)	x	n	433	n	x	n
O=C(Nc1ccc(S(=O)(=O)NC2=NCCCCC2)cc1)c1ccc(Cl)c([N+](=O)[O-])c1	n	n	n	x	n	x
CCN(CC)c1ccc(Nc2cc3n(c(=O)n2)CCc2cc(OC)c(OC)cc2-3)cc1	n	n	+	n	n	n
CCOc1ccc2oc(C(=O)OCC(=O)NC3CCCC3)c(C)c2c1	n	n	n	x	n	x
COC(=O)C=CSC(=S)C1CCCC1=N (stereo not given)	n	x	x	x	x	x
CCNC(=O)/C(C#N)=C/c1c(N2CCCCCC2)nc2ccccn2c1=O	n	n	748	n	n	n
Cc1c(NC(=O)c2ccc(N(Cc3ccccc3)S(C)(=O)=O)cc2)c(=O)n(-c2ccccc2)n1C	n	n	n	n	n	x
O=C(OCc1cn([C@H]2C[C@H](c3ccc(Cl)cc3)N(C(=O)c3cccs3)C[C@@H]2O)nn1)c1ccccc1	n	x	x	x	x	x
